Values joined by “and” are separate entries in the source; they are usually repeats but may differ in a detail not shown here. Identical values can stand only once. Screen size: about 16,000 compounds; about 2,600 (16%) were called active. Not shown: some 20% with an inconclusive outcome. Many of the other results were omitted from the sample, so actives are more common in it than they were. A number with no mark means an inactive call. Calls come from the whole dose curve; as a rule, active = well fitted curve in the direction sought with a large enough effect; inconclusive = small, poorly fitted or top-dose-only effect, or effect the other way; inactive = no such curve, though single readings can be large or run the other way.
% is set by controls: 0 for no effect and ±100 for the full control effect.

The assay deals with Cytochrome P450 2D6 (Homo sapiens) (UniProt P10635). Briefly: Cytochrome panel assay with activity outcomes. Conditions: recombinant CYP, pro-luciferin dealkylation, luminescence, p450-cyp2d6; series mostly up to 57.1 µM.
Chain of Cytochrome P450 2D6 (Homo sapiens) (P10635 whole entry, looked up): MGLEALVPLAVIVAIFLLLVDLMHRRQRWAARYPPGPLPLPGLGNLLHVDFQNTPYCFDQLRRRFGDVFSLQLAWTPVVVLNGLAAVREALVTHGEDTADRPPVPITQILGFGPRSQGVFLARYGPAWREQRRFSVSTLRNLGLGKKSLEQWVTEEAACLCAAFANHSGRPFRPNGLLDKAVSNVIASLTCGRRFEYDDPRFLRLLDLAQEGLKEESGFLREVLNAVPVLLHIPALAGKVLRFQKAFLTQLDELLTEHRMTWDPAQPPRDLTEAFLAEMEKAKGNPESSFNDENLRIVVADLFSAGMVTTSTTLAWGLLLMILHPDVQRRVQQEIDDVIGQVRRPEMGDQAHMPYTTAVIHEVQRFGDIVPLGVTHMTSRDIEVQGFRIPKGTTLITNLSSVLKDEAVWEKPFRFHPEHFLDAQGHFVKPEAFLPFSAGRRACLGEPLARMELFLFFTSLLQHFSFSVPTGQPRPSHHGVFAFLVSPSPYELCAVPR
`CS(=N)(=O)CC[C@@H](N)C(=O)O` (some centres undefined): the AC50 (commonly the concentration giving half of the maximal activity seen) was “inactive”.

For `O=C(O)Cc1cccnc1C(=O)O`, the AC50 result was “inactive”.

For the compound `COc1ccc2c3c1O[C@@H]1C(=O)CC[C@@]4(O)[C@@H](C2)N(CC2CC2)CC[C@]314`, the concentration at half-maximal activity (AC50) is 5.01 µM (active).

Consider `NC(N)=NN=Cc1c(Cl)cccc1Cl`, for which the AC50 was 10 µM (active).

Turning to `CC1=CC(=O)C2=C(C)C[C@@H](O)[C@@H]3[C@@H](OC(=O)[C@H]3C)[C@H]12`, the AC50 result was “inactive”.

With `CC(=O)O[C@H]1C[C@@H](O[C@@H]2[C@H](C)O[C@H](O[C@@H]3[C@H](C)O[C@H](O[C@@H]4CC[C@@]5(C)[C@@H](CC[C@]6(C)[C@]5(C)C[C@H](O)[C@]5(C)[C@@H](C7=CC(=O)OC7)CC[C@@]56O)C4)C[C@@H]3O)C[C@@H]2O)O[C@@H](C)[C@H]1O[C@H]1O[C@@H](CO)[C@@H](O)[C@@H](O)[C@@H]1O`, the AC50 entry was “inactive”.

On to `O=C(Nc1cccc(F)c1)N1CCCC2(CCN(C(=O)Oc3ccccc3)CC2)C1`, for which the AC50 entry is “inactive”.

As for `Fc1ccc(CCNCc2cccc(Cl)c2)cc1`, the concentration at half-maximal activity (AC50) is 0.794 µM (active).

Turning to `C[C@H](Br)C(=O)c1ccc2cc(Br)c3ccccc3c2c1`, the activity, negative = inhibition is 8.29% [at 11.4 µM].

Consider `CC(Oc1ccc(-c2ccccc2)cc1)C(=O)O` (centres undefined), for which the AC50 entry is “inactive”.

`Cc1nnc2ccc(-c3cccc(C(F)(F)F)c3)nn12`: the AC50 entry was “inactive”.

As to `C=C[C@H]1CN2CC[C@@H]1C[C@H]2[C@@H](O)c1ccnc2ccccc12`, the AC50 is 3.16 µM (active) and 501 nM (active).

Regarding `c1ccc(N2CCCC3(CCNCC3)C2)cc1`, the AC50 was 7.94 µM (active).

With `CC[n+]1c(/C=C/N(C)c2ccccc2)sc2ccc(Cl)cc21`, the AC50 is 0.0112 µM (active).

On to `Clc1ccc(C(c2ccc(Cl)cc2)n2cc[n+](C[C@@H](OCc3ccc(Cl)cc3Cl)c3ccc(Cl)cc3Cl)c2)cc1`, for which the AC50 is 0.0398 µM (active).

Regarding `C[C@@]12CC[C@H](O)C[C@@H]1CC[C@H]1[C@H]2CC[C@@]2(C)[C@@H](C3=CC(=O)OC3)CC[C@]12O`, the activity, negative = inhibition was -0.173% [at 25.6 µM].

In the case of `CC(C)[C@@]1(NC(=O)[C@@H]2C[C@H]3c4cccc5[nH]cc(c45)C[C@@H]3N(C)C2)O[C@]2(O)[C@H]3CCCN3C(=O)CN2C1=O`, the activity, negative = inhibition was -18.7% [at 25.6 µM].

As for `NC[C@@H](O)CSP(=O)(O)O`, the activity, negative = inhibition was 3.14% [at 11.4 µM].

Consider `COC(=O)C1=CCCN(C)C1`, for which the AC50 entry is “inactive”.

Regarding `C[C@@]12CC[C@H]3[C@@H](CCC4=CC(=O)CC[C@]43C)[C@H]1CC[C@H]2C(=O)CO`, the AC50 result was “inactive”.

With `Cc1nccc2c1[nH]c1ccccc12`, the AC50 is 10 µM (active).

As for `C[N+](C)(C)CCCCCC[N+](C)(C)C`, the AC50 result is “inactive”.

Take `OC1(c2ccc(Cl)cc2)CCN(Cc2c[nH]c3ccccc23)CC1`: the AC50 is 0.316 µM (active).

For the compound `CCOP(=O)(OCC)C(NC(=O)C(Cl)Cl)C(Cl)(Cl)Cl` (centres undefined), the AC50 result was “inactive”.

For `CCCCC/C=C\C/C=C\C/C=C\C/C=C\CCCC(=O)Nc1ccc(O)cc1`, the AC50 result was “inactive”.

`O=C(Nc1ccc(F)cc1F)c1cccnc1Oc1cccc(C(F)(F)F)c1`: the AC50 result is “inactive”.

Take `C[C@@]12CC[C@@H]3[C@@H](CC[C@H]4C[C@@H](O)CC[C@]43C)[C@H]1CC[C@@H]2c1cc(C(F)(F)F)n[nH]1`: the activity, negative = inhibition was -7.84% [at 11.4 µM].

On to `CCC(=O)O[C@@](Cc1ccccc1)(c1ccccc1)[C@@H](C)CN(C)C`, for which the AC50 was 7.94 µM (active).

In the case of `CC(C)CN1CCC2(CC1)CCN(S(C)(=O)=O)CC2`, the AC50 is 0.794 µM (active).

For the compound `CCCN(CCC)CCc1cccc2c1CC(=O)N2`, the AC50 is 3.16 µM (active).

As to `c1ccc(N2CCCC3(CCNCC3)C2)nc1`, the AC50 is 10 µM (active).

Regarding `S=C(S)N1CCCC1`, the AC50 entry is “inactive”.

In the case of `CCN1C[C@]2(C)CC[C@H](OC)[C@@]34[C@@H]2[C@H](OC(C)=O)[C@]2(OCO[C@@]25C[C@@H](OC)[C@@H]2C[C@@]3(O)[C@H]5[C@@H]2OC)[C@H]14`, the AC50 result was “inactive”.

Consider `Cn1c(O)c(C(c2ccccn2)c2c(O)n(C)c(=S)[nH]c2=O)c(=O)[nH]c1=S`, for which the AC50 entry is “inactive”.

For the compound `COC[C@H]1OC(=O)c2coc3c2[C@@]1(C)C1=C(C3=O)[C@H]2CCC(=O)[C@@]2(C)C[C@H]1OC(C)=O`, the AC50 entry is “inactive”.

Consider `CCN1C[C@]2(C)CC[C@@H](O)[C@]34[C@@H]5CC6[C@@H](OC)C[C@@](O)([C@H]5[C@@H]6O)[C@@H](C[C@@H]23)[C@H]14`, for which the AC50 result is “inactive”.

As to `C[n+]1c(/C=C\c2ccc(O)c3ncccc23)[se]c2ccccc21`, the AC50 is 1 µM (active).

For `O=C1C2CCN(CC2)C1(CO)CO`, the AC50 result is “inactive”.

With `N[C@H](Cc1ccc2oc3cc(=O)c4ccccc4c-3nc2c1)C(=O)O`, the activity, negative = inhibition is -14.6% [at 11.4 µM].

Regarding `CP(=O)(O)CCCN`, the AC50 result was “inactive”.

Regarding `C=CCN1CCC2(C)c3cc(O)ccc3C[C@H]1[C@H]2C`, the AC50 is 7.94 µM (active) and 25.1 µM (active) and 631 nM (active).

On to `CC(=O)N1CC[N+](C)(C)CC1`, for which the AC50 entry is “inactive”.

Turning to `C=CCn1c(O)c(C(C)=NCCCN2CCOCC2)c(=O)[nH]c1=O`, the AC50 entry is “inactive”.

Consider `CNCCc1ccc(O)c(O)c1`, for which the AC50 entry was “inactive”.

For the compound `CC[C@@]1(c2ccc(N)cc2)CCC(=O)NC1=O`, the AC50 result is “inactive”.

`Cc1noc(C)c1C(=O)N1CCC2(CCCN(CC(C)C)C2)CC1`: the AC50 was 12.6 µM (active).

Regarding `CN1C(=O)CCS(=O)(=O)[C@H]1c1ccc(Cl)cc1`, the AC50 entry was “inactive”.

For the compound `CC(C)C(=O)CP(=O)(O)O`, the activity, negative = inhibition is -4.98% [at 11.4 µM].

With `CC(=NCc1ccco1)c1c(O)n(-c2ccccc2)c(=O)[nH]c1=O`, the AC50 result is “inactive”.

For the compound `NCCc1c[nH]c2ccc(C(N)=O)cc12`, the AC50 result is “inactive”.

As for `NCc1cc(=O)[nH]o1`, the AC50 entry was “inactive”.

Turning to `O=C1C=C2C=C[C@H]3C[C@@]2(O1)[C@H]1CCCCN31`, the activity, negative = inhibition was 1.85% [at 25.6 µM].

For the compound `NC(=O)c1cc(N2CC2)c([N+](=O)[O-])cc1[N+](=O)[O-]`, the AC50 entry is “inactive”.

As to `NCCc1ccc(S(=O)(=O)F)cc1`, the half-maximal activity concentration (AC50) is 39.8 µM (active).

Take `C[C@]12N[C@H](Cc3ccccc31)c1ccccc12`: the AC50 result was “inactive”.

For the compound `CCCN(CCC)[C@@H]1CCc2c(OC)cccc2[C@@H]1C`, the AC50 entry is “inactive”.

Turning to `CCCCCC[C@H]1C(=O)O[C@H](C)[C@H](NC(=O)c2cccc(NC=O)c2O)C(=O)O[C@@H](C)[C@H]1OC(=O)CC(C)C`, the activity, negative = inhibition was -19.5% [at 25.6 µM].

Take `N[C@H](Cc1ccc(N(CCCl)CCCl)cc1)C(=O)O`: the AC50 result was “inactive”.

Take `COC(=O)N1CCC2(CCCN(C)C2)CC1`: the AC50 entry is “inactive”.

With `c1cc(N2CCCC3(CCNCC3)C2)ccn1`, the AC50 is 10 µM (active).

As to `COC(=O)N1CCC2(CCN(CC(C)C)CC2)CC1`, the AC50 was 10 µM (active).

For the compound `COc1ccccc1CC1C(=O)C2CCN1CC2` (centres undefined), the AC50 was 11.2 µM (active).

With `CN1[C@H]2CC(=O)C[C@@H]1[C@@H](O)C2`, the AC50 entry was “inactive”.

Turning to `CCN1CCN(Cc2cc(OC)c(OC)cc2[N+](=O)[O-])CC1`, the AC50 is 6.31 µM (active).

Take `CN1CCC(c2c[nH]c3ccc(O)cc23)CC1`: the AC50 entry is “inactive”.

Regarding `O=[N+]([O-])c1cc(O)c(O)c([N+](=O)[O-])c1`, the AC50 result is “inactive”.

For the compound `CCCN(C/C=C\I)[C@@H]1CCc2ccc(O)cc2C1`, the AC50 is 0.0158 µM (active).

`OC1(c2ccc(F)cc2)CCNC1` (centres undefined): the AC50 entry is “inactive”.

Regarding `O=C(O)C[O][Sb][O]CC(=O)O`, the activity, negative = inhibition was 2.9% [at 11.4 µM].

With `Oc1ccc([C@H](O)[C@@H]2CCCCN2)cc1O`, the activity, negative = inhibition was 15.6% [at 11.4 µM].

With `Oc1ccc2[nH]cc(CCCCN3CC=C(c4ccccc4)CC3)c2c1`, the AC50 entry is “inactive”.

On to `CC(O)(CS(=O)(=O)c1cccc(C(F)(F)F)c1)C(=O)Nc1cccc(C(F)(F)F)c1` (centres undefined), for which the AC50 result is “inactive”.

For the compound `O=c1ccc2[nH]cc(C3=CCNCC3)c2[nH]1`, the AC50 was 2.51 µM (active).

On to `O=C(CNS(=O)(=O)c1ccc(Br)s1)N1CCC2(CC1)OCCO2`, for which the AC50 result is “inactive”.

For the compound `CC(C)NC(=O)N1CCC2(CC1)CCN(C(=O)Oc1ccccc1)CC2`, the AC50 entry is “inactive”.

Regarding `N[C@@H](Cn1oc(=O)[nH]c1=O)C(=O)O`, the AC50 entry is “inactive”.

As for `NN=C(N)N`, the AC50 entry was “inactive”.

Consider `COC(=O)[C@@]1(Cc2ccc(F)cc2)[C@H]2c3cc(C(=O)N(C)C)[nH]c3C[C@H]2CN1C(=O)c1ccccc1`, for which the AC50 result was “inactive”.

In the case of `O=C(O)c1ccccc1Nc1cccc(C(F)(F)F)c1`, the activity, negative = inhibition is -2.93% [at 25.6 µM].

Turning to `C=C(C)[C@H]1CC[C@]2(C(=O)O)CC[C@]3(C)[C@@H](CC[C@H]4[C@@]5(C)CC[C@@H](O)C(C)(C)[C@@H]5CC[C@@]43C)[C@H]12`, the AC50 result was “inactive”.

For the compound `CCOc1ccc(C2C(C#N)=C(N)Oc3c2c(=O)oc2ccccc32)cc1` (centres undefined), the AC50 result was “inactive”.

Consider `O=C1NC(=O)N(CCNc2ncc(C(F)(F)F)cc2Cl)C(=O)C1/C=N/OCc1c(F)cccc1Cl` (centres undefined), for which the AC50 entry was “inactive”.

Regarding `NC(=NCc1ccc(Cl)cc1)SCCCc1cnc[nH]1`, the AC50 is 12.6 µM (active).

For `Cc1cc(OCC(=O)OC(C)C)c2c3c(c(=O)oc2c1)CCCC3`, the AC50 entry was “inactive”.

As for `CN(C)CCCNc1c2c(nc3ccc(Cl)cc13)CCCC2`, the activity, negative = inhibition is 9.14% [at 11.4 µM].

In the case of `CNC[C@H](O)c1ccc(O)cc1`, the AC50 entry was “inactive”.

As for `c1ccc(CCCCN2CCC(c3ccccc3)CC2)cc1`, the AC50 is 0.0398 µM (active).

As for `CN1C[C@H](CO)C=C2c3cccc4[nH]cc(c34)C[C@@H]21`, the AC50 is 0.126 µM (active).

On to `COc1cc([C@H]2c3cc4c(cc3[C@@H](O)[C@@H]3COC(=O)[C@H]23)OCO4)cc(OC)c1OC`, for which the AC50 entry was “inactive”.

Take `CN(C)[C@@H]1C(=O)C(C(N)=O)=C(O)[C@]2(O)C(=O)C3=C(O)c4c(O)cccc4[C@@](C)(O)[C@H]3[C@H](O)[C@@H]12`: the activity, negative = inhibition is 0.652% [at 25.6 µM].

With `O=S(=O)(c1ccccc1)N1CCCCC1c1cccnc1` (centres undefined), the AC50 result was “inactive”.

Consider `CS(=O)(=O)N1CCCC(C(=O)N2CCC3(CC2)OCCO3)C1` (centres undefined), for which the AC50 result is “inactive”.

In the case of `O=C(NCP(=O)(O)O)c1cccnc1`, the activity, negative = inhibition is -2.73% [at 11.4 µM].

For `c1cc(C2N3CCCN2CC3)ccn1` (centres undefined), the activity, negative = inhibition is 15.8% [at 11.4 µM].

(Values after PubChem BioAssay AID1851 (National Center for Advancing Translational Sciences (NCATS), 2009).)
